Assay outcomes from PubChem BioAssay.
HT1080NT lethal = qHTS for induction of synthetic lethality in tumor cells producing 2HG: qHTS for the HT-1080-NT fibrosarcoma cell line. HT-1080-NT fibrosarcoma viability, CellTiter-Glo ATP luminescence, 48 h. Potency, µM (top dose mostly 46.1 µM), without a hit: top-dose activity, negative = less viability, actives largely listed as cytotoxic. 360,000 compounds, 1.6% hits;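 further: NT is the 2HG producing partner of a matched IDH1 knockdown line; 0% = DMSO-treated cells and -100% = media-only wells without cells; nearly all actives have a fitted effect of over 55% in size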
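Viability of the 2HG-overproducing fibrosarcoma line after 48 hours of compound exposure at 37 degrees C was determined by luminescence with CellTiter-Glo, and concentration-effect curves were then fitted and categorized.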
TDP1 cell CPT = qHTS for Inhibitors of human tyrosyl-DNA phosphodiesterase 1 (TDP1): qHTS in cells in presence of CPT; chicken DT40 Tdp1-/-;hTDP1 cells + 20 nM CPT, ATP luminescence, 48 h; Potency, µM (titrated, usually from 46.2 µM), for the others: at the top dose activity change, negative = growth inhibition, hits mostly inhibitors; 420,000 compounds, 12% hits; AID 686979, 2013; further: on the % scale 0 is the no-effect control and ±100 the full control effect; nearly all actives have a fitted effect of over 55% in size
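Chicken DT40 Tdp1-/- cells complemented with human TDP1, 400 cells/well, exposed to compounds plus 20 nM camptothecin for at least 48 h at 37 C; viability read as ATP content by CellTiter-Glo luminescence.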
TGFb SMAD3 inh = qHTS for Inhibitors of TGF-b; HepG2 CAGA-GFP TGF-b/SMAD3 reporter, GFP fluorescence, 18 h; TGF-beta stimulated, 500 pg/mL final; Potency, µM (series often up to 46.1 µM), without a hit: at the top dose activity, negative = inhibition, actives largely listed as inhibitors; 410,000 compounds, 1.2% hits; AID 588855, 2011; further: on the % scale 0 is the no-effect control and ±100 the full control effect; nearly all actives have a fitted effect of over 65% in size
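Inhibition of TGF-beta-driven CAGA-GFP reporter expression in HEPG2 cells is measured by cellular GFP fluorescence after 18 h stimulation with 500 pg/mL recombinant TGF-beta in 1% FBS medium at 37 degrees C.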
DT40 TDP1 no CPT = qHTS for Inhibitors of human tyrosyl-DNA phosphodiesterase 1 (TDP1): qHTS in cells in absence of CPT; DT40 Tdp1-/- hTDP1 cells, no CPT, ATP luminescence, 48 h; Potency, µM (highest dose often 46.2 µM), inactives show top-dose activity change, negative = growth inhibition, usual class: inhibitors; 420,000 compounds, 15% hits; further: on the % scale 0 is the no-effect control and ±100 the full control effect; nearly all actives have a fitted effect of over 55% in size
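Growth kinetics read by CellTiter-Glo luminescence after ≥48 hr at 37 °C. Cells: DT40 Tdp1-/- stably carrying human TDP1, 400 per well, compound exposure in the absence of CPT (DMSO vehicle).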
HepG2 viability = qHTS for Inhibitors of TGF-b: Cytotox Counterscreen; Potency, µM (top dose mostly 46.1 µM), for the others: at the highest dose activity change, negative = cytotoxicity, usual class: cytotoxic; HepG2 CAGA-GFP viability, ATP luminescence, 18 h; 410,000 compounds, 0.76% hits
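HepG2 CAGA-GFP cells (1000/well, DMEM with 1% FBS) received compound, then TGF-beta at 500 pg/mL final, and were incubated 18 hours at 37 degrees C. Viability was read by CellTiter-Glo luminescence. Media-only wells were set as complete cell-killing and DMSO as no toxicity.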
HT1080 IDH1KD tx = qHTS for induction of synthetic lethality in tumor cells producing 2HG: qHTS for the HT-1080-IDH1KD cell line | Potency, µM (top dose mostly 46.1 µM), inactives show at the highest dose activity, negative = toxicity, actives largely listed as cytotoxic | HT-1080 IDH1 knockdown viability, ATP luminescence, 48 h | 360,000 compounds, 2% hits;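 further: 0% = DMSO wells and -100% = cell-free medium wells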
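Cytotoxicity counter-line: IDH1KD HT-1080, 48 h, CellTiter-Glo. Curves classed by r2, magnitude and activity.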
* = called active by the depositor; ? = inconclusive; nt = not tested or not shown; [ ] = another dose, or the depositor's remark. This is a sample that favours compounds with a hit; in the whole collection about 17% have one here. The call rests on the fitted dose curve; in most records, active means well fitted curve in the direction sought with a large enough effect; inconclusive means small, poorly fitted or top-dose-only effect, or another doubt; inactive means no such curve, though single readings can be large; an effect the other way counts as inactive or inconclusive. Potency means the concentration at half of the fitted maximal effect.

SMILES | HT1080NT lethal | TDP1 cell CPT | TGFb SMAD3 inh | DT40 TDP1 no CPT | HepG2 viability | HT1080 IDH1KD tx
CC(C)NC(=O)NC(=O)CN1c2cccc3cccc(c23)S1(=O)=O | 2% | 5% | -5% | -27% | -5% | 5%
CSc1ccc(CCNC(=O)CCCn2c(=O)c3cccn3c3ccccc32)cc1 | nt | ? | 0% | 18µM* | -29% | nt
CCn1c(-c2ccccc2F)nc2cc(C(=O)NC(c3ccccn3)C(F)(F)F)cc(NC(C)=O)c21 (stereo not drawn) | nt | 7%[9.04 µM] | nt | -13% | nt | nt
C/C(CC(=O)Nc1ccc(Cl)cc1Cl)=N\NC(N)=S | 10µM* | -18% | ? | -29% | -26% | 7.9µM*
CC1(c2ccccc2)NC(=O)N(CC(=O)Nc2ccc(N3CCOCC3)cc2N2CCOCC2)C1=O (stereo not drawn) | -21% | ? | -4% | -5% | -2% | -14%
CCCCN(CCO)c1ncnc2sc(-c3ccccc3)cc12 | -26% | ? | ? | 16µM* | -41% | ?
COc1ccc(-c2cc(C(=O)N(C)CC(=O)Nc3ccccc3Br)c3ccccc3n2)cc1OC | ? | 16µM* | -11% | 18µM* | -14% | -18%
CC(CCc1ccccc1)NC(=O)C1CCCN(c2nnc(-n3cccc3)s2)C1 (stereo not drawn) | 0% | 18µM* | -22% | ? | -35% | -16%
O=C(O)c1nn(-c2cccc(Cl)c2)c(=O)cc1O | 9% | 25% | -5% | 14% | -11% | 14%
COC(=O)[C@@]12C[C@@H](CC(=O)N3CCN(C(=O)C4CC4)CC3)C(=O)N(Cc3ccco3)C1=CCC(C)(C)C2 | 19% | ? | nt | ? | nt | 3%
COc1ccc(N2CCN(CCNC(=O)c3ccc4nc5ccccc5c(=O)n4c3)CC2)cc1 | 17% | -26% | -1% | 1% | 8% | 13%
Oc1cccc(Nc2nc(N3CCOCC3)nc(N3CCOCC3)n2)c1 | -12% | 5.2µM* | 14% | 8.2µM* | -35% | ?
CC(=O)c1c(C)oc2ccc(N(C(=O)Oc3ccccc3)S(=O)(=O)c3ccc(C(C)(C)C)cc3)cc12 | nt | 5.2µM* | -22% | 9.2µM* | -12% | nt
O=Cc1cn(-c2ccccc2)nc1-c1ccncc1 | -23% | ? | -2% | 23µM* | -13% | -16%
COC(=O)C12CC3CC(C1)CC(n1cnc(Cl)n1)(C3)C2 | 1% | ? | 10% | -16% | 0% | 4%
Clc1ccc(CCNc2nc3ccccc3c3nc(-c4ccccc4)nn23)cc1 | nt | ? | -5% | 12µM* | -2% | nt
O=CNc1cc(-c2ccsc2)cn2c(-c3ccccc3)cnc12 | ? | 16µM* | ? | 21µM* | -6% | ?
CC(C)(C)OC(=O)C[C@H]1C/C=C\C[C@@H](CC(=O)N[C@H](CO)Cc2ccccc2)C(=O)NC[C@H](c2ccccc2)OC1=O | 8% | ? | 0% | 23µM* | -5% | 3%
Nc1nc2ccc(Cl)cc2cc1C(=O)NCc1ccc(Oc2ccccc2)cc1 | -20% | 0.65µM* | nt | 1.3µM* | nt | ?
O=C(NCc1cccc(Cl)c1)C1Cc2c(-c3ccccc3)ccnc2O1 (stereo not drawn) | -14% | 29µM* | 0% | 16µM* | -24% | -23%
Cc1ccc2nc3c(c(N)c2c1)CCN3c1ccccc1 | -25% | 16µM* | ? | 18µM* | -31% | -22%
CCCCCCCCN1C(=O)[C@H](CC(=O)NCCCOC)C[C@@]2(C(=O)OC)CC(C)(C)CC=C12 | ? | ? | nt | 15µM* | nt | ?
CC(=O)N1c2ccc(S(=O)(=O)NCC3CCC(C(=O)NCc4ccc(C)cc4)CC3)cc2CC1C (stereo not drawn) | ? | 21µM* | -27% | 15µM* | -2% | 1%
Cc1ccc(O)c(C=Nc2cc(C)ccc2O)c1 | -9% | 5.8µM* | -1% | 5.2µM* | -6% | 18%
O=C(NCC(c1cccs1)N1CCOCC1)c1cc(-c2ccc(F)cc2)nc2ccccc12 (stereo not drawn) | -1% | ? | -14% | 16µM* | -4% | -6%
SMILES | HT1080NT lethal | TDP1 cell CPT | TGFb SMAD3 inh | DT40 TDP1 no CPT | HepG2 viability | HT1080 IDH1KD tx
CC(=O)Nc1ccc(-c2ccnc3c2CC(C(=O)NCC2CC2)O3)cc1 (stereo not drawn) | ? | 13µM* | 6% | 8.2µM* | 5% | 16µM*
O=C(c1ccco1)N1CCN(CCOCCOc2cccc3ccccc23)CC1 | -7% | ? | -25% | ? | -33% | -25%
CCN(CC)S(=O)(=O)c1ccc(N2CCOCC2)c(NC(=O)c2sccc2C)c1 | -1% | ? | ? | 18µM* | -8% | 15%
Cc1c(C(=O)NCCCN2CCOCC2)oc2ccc(S(=O)(=O)N3CCOCC3)cc12 | 1% | -3% | 19% | -1% | 26% | 5%
O=C(CN1CCN(Cc2ccccc2F)CC1)Nc1ccccc1Cl | 0% | 6% | -9% | -13% | -15% | -1%
c1ccc(CN2CCCC3(CCCN(Cc4nc(COc5ccccc5)no4)C3)C2)cc1 (stereo not drawn) | -5% | ? | -2% | ? | -19% | -16%
O=C(O)CC1COc2ccccc2N1S(=O)(=O)c1ccc(Br)cc1 (stereo not drawn) | 5% | 25% | 3% | -24% | -6% | 2%
Cc1ccc(Nc2ncc(C(=O)N3CCN(c4ccc(F)cc4)CC3)c3ccccc23)cc1Cl | nt | ? | ? | ? | -25% | nt
COc1ccc(CNC(=O)c2cc(S(=O)(=O)N3CCCCC3)ccc2N2CCOCC2)cc1OC | 3% | ? | -17% | 9.2µM* | -7% | -11%
COc1ccc(C(O)c2ncc(-c3cccc4ccccc34)[nH]2)cc1F (stereo not drawn) | ? | ? | 1% | ? | -25% | ?
O=S1(=O)CC(N2CC=CC2)CN1Cc1cn(Cc2ccc(Cl)cc2)nn1 (stereo not drawn) | 4% | -5% | nt | -20% | nt | 5%
Cc1ccc(Nc2nc(N3CCOCC3)nc(N3CCOCC3)n2)cc1C | 1% | 13µM* | 32% | 13µM* | -30% | -9%
